From PubChem BioAssay AID1159580 (chemical genetic matrix, 2015)
In all, about 5,500 compounds went through this assay and about 2,000 (36%) were called active. About 18% were inconclusive and are not listed. Rule as the data show it: active = normalized growth mostly below about 0.91 (no sharp cut-off); inconclusive = no clear call, values can overlap the other calls; inactive = mostly above about 0.92. Some of the results follow.

Test: chemical genetic growth profiling, strain panel (AID 1159580);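 also: tested at 20 µM; growth read once vehicle control cultures reached saturation at 30 °C; 1 = growth at the plate median or of vehicle wells; lower values mean less growth of the strain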
Conditions: S. cerevisiae deletion strains, growth OD
[1] = locus YHR030C, strain SLT2, active compounds read low
[2] = locus YHR079C, strain IRE1, active compounds read low
[3] = locus YJL095W, strain BCK1, active compounds read low
[4] = locus YJR066W, strain TOR1, active compounds read low
[5] = locus YLR113W, strain HOG1, active compounds read low
[6] = locus YNL183C, strain NPR1, active compounds read low
[7] = locus YOR231W, strain MKK1, active compounds read low
[8] = locus YPL256C, strain CLN2, active compounds read low
[9] = locus YAL040C, strain CLN3, active compounds read low
[10] = locus YCL061C, strain MRC1 (second series), active compounds read low
[11] = locus YDR363W, strain ESC2, active compounds read low
[12] = locus YER002W, strain NOP16, active compounds read low
[13] = locus YMR263W, strain SAP30, active compounds read low
[14] = locus YMR307W, strain GAS1, active compounds read low
[15] = locus YNL175C, strain NOP13, active compounds read low
[16] = locus YNL197C, strain WHI3, active compounds read low
[17] = locus YNL224C, strain SQS1, active compounds read low
[18] = locus YOR083W, strain WHI5 (second series), active compounds read low

Measured: normalized growth

NC(=O)CCCCC1CCSS1 (configuration not stated)
inactive: [1] 1.02 | [2] 0.976 | [3] 1.01 | [4] 0.955 | [5] 1.02 | [6] 0.966 | [7] 0.986 | [8] 1.01

COc1ccc2c(c1)[C@@]13CCCC[C@H]1[C@@H](C2)NCC3
inactive: [9] 0.998 | [10] 0.997 | [11] 0.951 | [12] 1.02 | locus YJR075W, strain HOC1, active compounds read low 0.988 | [13] 0.992 | [14] 0.973 | [15] 0.996 | [16] 1.03 | [17] 1.01 | locus YNL322C, strain KRE1, active compounds read low 0.991 | [18] 1 | locus YPL055C, strain LGE1, active compounds read low 0.983 | locus YPL241C, strain CIN2, active compounds read low 1

OCC1NCC(O)C(O)C1O (configuration not stated)
inactive: locus YAL013W, strain DEP1, active compounds read low 1.02 | [9] 1.02 | [10] 1.01 | [11] 1.04 | [12] 1.01 | locus YGR078C, strain PAC10, active compounds read low 1 | [13] 1.01 | [14] 1.01 | locus YNL128W, strain TEP1, active compounds read low 1.02 | locus YNL153C, strain GIM3, active compounds read low 1.02 | [15] 1.02 | [16] 1.01 | [17] 0.998 | [18] 1

O=c1c(Cl)c(-n2cccn2)cnn1-c1ccc(Cl)cc1Cl
inactive: locus YAR019C, strain CDC15, active compounds read low 0.93 | locus YBL105C, strain PKC1, active compounds read low 0.948 | locus YBR135W, strain CKS1, active compounds read low 0.943 | locus YBR136W, strain MEC1, active compounds read low 0.949 | locus YBR160W, strain CDC28, active compounds read low 0.96 | locus YDL017W, strain CDC7, active compounds read low 0.95 | locus YDL028C, strain MPS1, active compounds read low 0.954 | locus YDL101C, strain DUN1, active compounds read low 0.985 | locus YDL108W, strain KIN28, active compounds read low 0.962 | locus YDL132W, strain cdc53, active compounds read low 0.95 | locus YDL214C, strain PRR2, active compounds read low 0.906 | locus YDR052C, strain DBF4, active compounds read low 0.93 | locus YDR054C, strain cdc34, active compounds read low 0.913 | locus YDR226W, strain ADK1, active compounds read low 0.974 | locus YDR477W, strain SNF1, active compounds read low 0.893 | locus YER123W, strain YCK3, active compounds read low 0.722 | locus YER133W, strain GLC7, active compounds read low 0.909 | locus YFL009W, strain cdc4, active compounds read low 0.955 | locus YFL029C, strain CAK1, active compounds read low 0.916 | locus YFR003C, strain YPI1, active compounds read low 0.953 | locus YFR019W, strain FAB1, active compounds read low 0.956 | locus YFR028C, strain CDC14, active compounds read low 0.965 | locus YGR040W, strain KSS1, active compounds read low 0.883 | locus YGR052W, strain FMP48, active compounds read low 0.902 | locus YGR092W, strain DBF2, active compounds read low 0.539 | [2] 0.768 | locus YHR082C, strain KSP1, active compounds read low 0.988 | locus YHR205W, strain SCH9, active compounds read low 1.02 | locus YIL147C, strain SLN1, active compounds read low 0.955 | [3] 0.823 | locus YJL128C, strain PBS2, active compounds read low 0.94 | locus YJL157C, strain FAR1, active compounds read low 0.864 | locus YJR016C, strain ILV3, active compounds read low 0.932 | locus YJR066W, strain TOR1 (second series), active compounds read low 0.726 | [4] 0.901 | locus YKL048C, strain ELM1, active compounds read low 0.979 | locus YKL067W, strain YNK1, active compounds read low 0.903 | locus YKL101W, strain HSL1, active compounds read low 0.951 | locus YKL193C, strain SDS22, active compounds read low 0.936 | locus YKL203C, strain TOR2, active compounds read low 0.909 | locus YLR133W, strain CKI1, active compounds read low 0.943 | locus YLR403W, strain SFP1, active compounds read low 0.92 | locus YML070W, strain DAK1, active compounds read low 0.917 | locus YMR001C, strain CDC5, active compounds read low 0.917 | locus YMR205C, strain PFK2 (second series), active compounds read low 0.926 | locus YMR277W, strain FCP1, active compounds read low 0.941 | locus YNL006W, strain LST8, active compounds read low 0.934 | locus YNL020C, strain ARK1, active compounds read low 0.914 | locus YNL161W, strain CBK1, active compounds read low 0.931 | [6] 0.857 | locus YNL207W, strain RIO2, active compounds read low 0.968 | locus YNL222W, strain SSU72, active compounds read low 0.949 | locus YNL307C, strain MCK1 (second series), active compounds read low 0.901 | locus YOL078W, strain AVO1, active compounds read low 0.928 | locus YOL136C, strain PFK27, active compounds read low 0.951 | locus YOR061W, strain CKA2, active compounds read low 0.93 | locus YOR119C, strain RIO1, active compounds read low 0.947 | [7] 0.842 | locus YOR329C, strain SCD5, active compounds read low 0.943 | locus YPL031C, strain PHO85, active compounds read low 0.862 | locus YPL153C, strain RAD53, active compounds read low 0.84 | locus YPL204W, strain HRR25, active compounds read low 0.903 | locus YPL209C, strain IPL1, active compounds read low 0.954 | locus YPR025C, strain CCL1, active compounds read low 0.947 | locus YPR106W, strain ISR1, active compounds read low 0.986 | locus YPR111W, strain DBF20, active compounds read low 0.981 | strain NNK1, active compounds read low 0.97 | strain TSCII, active compounds read low 0.908
active: [1] 0.71 | [5] 0.691 | [8] 0.831
